Some test systems named below: HCT-15 colon; HT29 colon; SNB-75 CNS; U251 CNS; PC-3 prostate; SK-MEL-5 melanoma; UACC-62 melanoma; LOX IMVI melanoma; SK-MEL-28 melanoma; SK-MEL-2 melanoma; EKVX NSCLC; SN12C renal; UO-31 renal; TK-10 renal; ACHN renal; CAKI-1 renal; A498 renal; CCRF-CEM leukemia; MOLT-4 leukemia; SNB-19 CNS.
Holding throughout (assay): NCI-60 one-dose screen, 48 h (100 = growth as untreated, 0 = no growth, -100 = all killed)
Common to all, as to details: 10 µM unless noted

Several values for one entry are separate records, joined by “and”; a condition that tells them apart may be missing. Equal entries are not always repeated. Compounds without any hit were thinned out: in the full panel of roughly 83,000, 20% have a hit.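 Negative percent growth values reflect cell death: -40 means 40% of the cells present at the start died, and -100 means all died.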 Activity calls are given as the source filed them. The calls were made as follows: active = growth percent below 10; inactive = the rest.

For `O=C(Nc1ccccc1C(=O)N/N=C(\c1ccccc1)c1ccccn1)c1ccccc1`, the growth in the experiment with HCT-15 colon is 25.7% (inactive); with HT29 colon it was 22.1% (inactive); with SNB-75 CNS, 64% (inactive); in the experiment with U251 CNS, 10.8% (inactive); in the experiment on PC-3 prostate, 43.7% (inactive); in the experiment with SK-MEL-5 melanoma, -20.9% (active). The growth in the experiment with UACC-62 melanoma was -10.4% (active); with LOX IMVI melanoma, 14.5% (inactive); in the experiment with SK-MEL-28 melanoma, 31.9% (inactive); with SK-MEL-2 melanoma, 30.2% (inactive); in the experiment with EKVX NSCLC, 10.1% (inactive); with SN12C renal, 25.4% (inactive). Besides, the growth in the experiment with UO-31 renal is 8.85% (active); with TK-10 renal, 47.4% (inactive); in the experiment on ACHN renal, 13.6% (inactive); in the experiment on CAKI-1 renal, 16.9% (inactive); with A498 renal, 16.5% (inactive); in the experiment with CCRF-CEM leukemia, -2.61% (active). Moreover, in the experiment with MOLT-4 leukemia, the growth was 2.47% (active).

On to `Cc1cccc(Cc2cnc(NC(=O)CCCOc3ccc(Cl)cc3)s2)c1`, for which the growth in the experiment on HCT-15 colon was 24.6% (inactive); in the experiment on HT29 colon, 11.6% (inactive); in the experiment on SNB-75 CNS it was 21.3% (inactive); in the experiment on U251 CNS it was 14% (inactive); with PC-3 prostate, 42.5% (inactive); in the experiment on SK-MEL-5 melanoma it was 30.7% (inactive). Moreover, the growth in the experiment on UACC-62 melanoma is 32.4% (inactive); with LOX IMVI melanoma, 35.6% (inactive); in the experiment on SK-MEL-28 melanoma it was 58.4% (inactive); in the experiment on SK-MEL-2 melanoma, 67.2% (inactive); in the experiment on EKVX NSCLC, 41.4% (inactive); in the experiment with SN12C renal, 34.9% (inactive). Moreover, the growth is 19% (inactive) in the experiment on UO-31 renal; 38.3% (inactive) with TK-10 renal; 12.1% (inactive) with ACHN renal; 27.1% (inactive) in the experiment with CAKI-1 renal; -2.46% (active) with A498 renal; 16.3% (inactive) with CCRF-CEM leukemia. In the experiment with MOLT-4 leukemia, the growth was 40.1% (inactive).

On to `[Cu+].[NH-][C@H]1C[N-]C(=O)[C@H]([C@H]2CCN=C(N)N2)[N-]C(=O)/C(=C\NC(N)=O)[N-]C(=O)[C@H](CNC(=O)C[C@@H](N)CCCN)[N-]C(=O)[C@H](CO)[N-]C1=O`, for which the growth in the experiment with HCT-15 colon is 100% (inactive); in the experiment with HT29 colon, 104% (inactive); with SNB-75 CNS it was 88.2% (inactive); in the experiment with SNB-19 CNS, 103% (inactive); in the experiment on U251 CNS, 101% (inactive); in the experiment on PC-3 prostate it was 96% (inactive). The growth with SK-MEL-5 melanoma was 109% (inactive); in the experiment with LOX IMVI melanoma it was 98.7% (inactive); with SK-MEL-2 melanoma it was 108% (inactive); with EKVX NSCLC, 109% (inactive); in the experiment with SN12C renal, 103% (inactive); in the experiment with UO-31 renal it was 86.8% (inactive). Moreover, the growth with TK-10 renal was 98.1% (inactive); in the experiment on ACHN renal, 108% (inactive); in the experiment on CAKI-1 renal, 87.8% (inactive); with A498 renal, 85.7% (inactive); with CCRF-CEM leukemia it was 99.9% (inactive); with MOLT-4 leukemia, 102% (inactive).

Turning to `Cc1cnc(C(=O)NNc2nc3sc4c(c3c(=O)[nH]2)C(C)CCC4)cn1` (stereo not drawn), the growth in the experiment with HCT-15 colon is 26% (inactive); in the experiment on HT29 colon it was 27.9% (inactive); in the experiment with SNB-75 CNS, 36.8% (inactive); in the experiment on U251 CNS, 10.4% (inactive); with PC-3 prostate it was 29.7% (inactive); in the experiment with SK-MEL-5 melanoma it was -38.1% (active). For the same compound, the growth in the experiment with UACC-62 melanoma is 8.87% (active); with LOX IMVI melanoma, 0.703% (active); in the experiment with SK-MEL-28 melanoma, 23.3% (inactive); in the experiment with SK-MEL-2 melanoma it was 24.7% (inactive); in the experiment on EKVX NSCLC, 23.5% (inactive); in the experiment on SN12C renal, 26% (inactive). Also, the growth in the experiment with UO-31 renal is 4.88% (active); with TK-10 renal, 33.5% (inactive); in the experiment on ACHN renal it was 11.8% (inactive); with CAKI-1 renal, 6.98% (active); in the experiment with A498 renal it was 33.9% (inactive); in the experiment with CCRF-CEM leukemia it was 11.8% (inactive). In addition, the growth in the experiment on MOLT-4 leukemia is 15.7% (inactive).

`Cc1ccc(S(=O)(=O)OC[C@@]2(C)CC[C@]3(C)CC[C@]4(C)C(=C3C2)C=C[C@@H]2[C@@]3(C)CCCNC(C)(C)[C@@H]3CC[C@]24C)cc1`: the growth in the experiment on HCT-15 colon was -74.5% (active); in the experiment on HT29 colon, -69.2% (active); in the experiment on SNB-75 CNS, 82.9% (inactive); in the experiment with U251 CNS, -95.9% (active); with PC-3 prostate, 43.5% (inactive); in the experiment on SK-MEL-5 melanoma it was 76.5% (inactive). For the same compound, the growth with UACC-62 melanoma is 61.1% (inactive); with LOX IMVI melanoma it was -99.2% (active); in the experiment on SK-MEL-28 melanoma, 96.7% (inactive); with SK-MEL-2 melanoma, 9.43% (active); with EKVX NSCLC it was 88.9% (inactive); with SN12C renal, 7.76% (active). The growth in the experiment on UO-31 renal is 71.6% (inactive); in the experiment on TK-10 renal it was 68.6% (inactive); in the experiment with ACHN renal it was -46.6% (active); in the experiment with CAKI-1 renal, 1.61% (active); in the experiment on A498 renal, 104% (inactive); with CCRF-CEM leukemia, 0.849% (active). Also, the growth in the experiment on MOLT-4 leukemia was -24.8% (active).

As to `O=C(CN1C(=O)S/C(=C\C(Cl)=C\c2ccccc2)C1=O)NCCCn1ccnc1`, the growth is 1.15% (active) in the experiment with HCT-15 colon; 10.5% (inactive) with HT29 colon; 32% (inactive) with SNB-75 CNS; 45.6% (inactive) in the experiment with U251 CNS; 45.8% (inactive) in the experiment on PC-3 prostate; 64.1% (inactive) in the experiment with SK-MEL-5 melanoma. In addition, the growth in the experiment on UACC-62 melanoma was 18.8% (inactive); in the experiment with LOX IMVI melanoma, -52.3% (active); in the experiment on SK-MEL-28 melanoma it was 12.4% (inactive); in the experiment on SK-MEL-2 melanoma, 38.2% (inactive); with EKVX NSCLC, 41.2% (inactive); in the experiment with SN12C renal it was 26.1% (inactive). Besides, the growth is 48.7% (inactive) in the experiment with UO-31 renal; 36.2% (inactive) in the experiment with TK-10 renal; 50.5% (inactive) in the experiment on CAKI-1 renal; 95.7% (inactive) with A498 renal; 5.11% (active) in the experiment with CCRF-CEM leukemia; 6.18% (active) in the experiment on MOLT-4 leukemia.

As to `COc1ccc(-c2cc(=O)c3c(O)cc(O)cc3o2)cc1`, the growth is 103% (inactive) and 100% (inactive) with HCT-15 colon; 110% (inactive) and 109% (inactive) in the experiment with HT29 colon; 99.1% (inactive) and 118% (inactive) in the experiment on SNB-75 CNS; 92.9% (inactive) and 84% (inactive) in the experiment on U251 CNS; 94.9% (inactive) and 83.8% (inactive) with PC-3 prostate; 104% (inactive) and 92.7% (inactive) in the experiment on SK-MEL-5 melanoma. Besides, the growth in the experiment on UACC-62 melanoma was 104% (inactive) and 96.9% (inactive); with LOX IMVI melanoma it was 82.8% (inactive) and 91.6% (inactive); with SK-MEL-28 melanoma, 113% (inactive) and 111% (inactive); in the experiment on SK-MEL-2 melanoma it was 116% (inactive); in the experiment with EKVX NSCLC it was 103% (inactive); with SN12C renal, 102% (inactive) and 82% (inactive). The growth in the experiment with UO-31 renal was -74.8% (active) and 92.7% (inactive); with TK-10 renal, 119% (inactive) and 104% (inactive); in the experiment with CAKI-1 renal, 108% (inactive) and 105% (inactive); in the experiment on A498 renal, 97.5% (inactive); in the experiment with CCRF-CEM leukemia, 94.2% (inactive) and 86.6% (inactive); with MOLT-4 leukemia it was 76.4% (inactive) and 85.6% (inactive).

In the case of `CN(C)C(=O)c1cc2cnc(Nc3ccc(-c4csc5c(=S)cc(N6CCOCC6)oc45)cc3)nc2n1C1CCCC1`, the growth in the experiment with HCT-15 colon is 7.32% (active); in the experiment on HT29 colon it was 5% (active); in the experiment on SNB-75 CNS, -37.4% (active); in the experiment on U251 CNS, 7.08% (active); in the experiment on PC-3 prostate it was -4.89% (active); with SK-MEL-5 melanoma it was -30.4% (active). For the same compound, the growth in the experiment on UACC-62 melanoma is -35.8% (active); in the experiment with LOX IMVI melanoma it was -39.8% (active); in the experiment on SK-MEL-28 melanoma it was 9.77% (active); with SK-MEL-2 melanoma, -24.6% (active); with EKVX NSCLC, 12.1% (inactive); with SN12C renal, 7.93% (active). In addition, the growth is -4.43% (active) in the experiment on UO-31 renal; 4.82% (active) in the experiment on TK-10 renal; 11.7% (inactive) with CAKI-1 renal; -38.2% (active) in the experiment with A498 renal; 1.8% (active) with CCRF-CEM leukemia; 2.85% (active) with MOLT-4 leukemia.

For the origin of these results see PubChem BioAssay (NCI).
